Rows were chosen to be rich in hits. Some 3.5% of all compounds tested hit in one or more screens of this group.
FBW7 act: activators of human E3 ligase FBW7. Q969H0. AlphaScreen FBW7–phospho-cyclin E peptide binding, activator screen. normalized activity (activation), % at 26.1 µM. hit rate 0.13% among 650,000. AID 1259310; in the data active = normalized activity above about 1.9%;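 also: purified mutant Fbw7 with reduced substrate affinity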
TEAD-YAP inh: TEAD-YAP interaction inhibition | HEK-TIYL cells, TEAD-Gal4/YAP UAS-luciferase luminescence | inhibition, % at 9.12 µM | hit rate 1.4% among 640,000 | AID 1259422; in the data active = inhibition above about 32%;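 also: 0% = median of test compound wells and 100% = reference inhibitor wells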
GPR151 ag: activates the human receptor GPR151 | Q8TDV0 | PathHunter beta-arrestin GPR151 cells, luminescence | activation, % at 11.2 µM | hit rate 1% among 650,000 | AID 1508602; in the data active = activation above about 4.9%;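 also: 0% = median of compound wells and 100% = cells with positive control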
MITF inh: blocks human microphthalmia-associated transcription factor | O75030 | hit rate 0.91% among 650,000 | AlphaScreen MITF homodimerization, bead proximity signal | inhibition, % at 2.6 µM; in the data active = inhibition above about 50%;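 also: 0% = vehicle wells with protein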
Starred values were filed as active, the others as inactive.

SMILES	FBW7 act	TEAD-YAP inh	GPR151 ag	MITF inh
COc1cccc(CN2CCSCC2)c1OC	0	-6	0	32
COc1ccc(CCNC(=O)c2cccc(Nc3ccc(-n4ccnc4)cc3)n2)cc1	0	49*	0	4
Cc1ccc(C(=O)Nc2ccccn2)cc1C	0	44*	-10	18
CCc1ccc(Nc2nc(-c3ccccn3)cs2)cc1	0	40*	-3	14
CCOc1ccccc1/C=C1\N=C(c2ccc(C)cc2)OC1=O	0	-6	0	12
CCC(C)(C)c1ccc(OCC(O)Cn2c(CO)nc3ccccc32)c(C(C)(C)CC)c1 (stereo not drawn)	0	-1	0	-1
OC(CNC1CCCC1)COc1ccc(OCC(O)CNC2CCCC2)cc1 (stereo not drawn)	0	9	3	5
CC(NCCN1CCNCC1)c1cc(C(C)(C)C)cc2c1CCC2(C)C (stereo not drawn)	1	64*	-1	-17
O=C(NN1C(=O)CCC1=O)c1ccccc1O	0	47*	3	-17
COC(=O)c1nnn(CC(=O)Nc2ccc(OC)c(OC)c2)c1C(=O)OC	0	16	-1	11
COc1ccc(NC(=O)C2(C)CC3c4ccccc4C2c2ccccc23)cc1 (stereo not drawn)	1.9*	0	1	8
COC(=O)c1cnn2c(C)c(Cc3ccc(F)cc3)c(C)nc12	0	36*	1	-1
COc1ccc(S(=O)(=O)NC(C)C(=O)Nc2ccccc2)cc1 (stereo not drawn)	0	0	0	16
CC(C)n1cnc2c(NCCCN3CCCC3=O)nc(NCCCN3CCCC3=O)nc21	0	-1	3	10
COc1cc(OC)cc(C(=O)N2CCN(Cc3ccc4ccccc4c3)CC2)c1	0	6	-2	39
OC1CC2CCC(C1)N2CC(O)(c1ccccc1)c1ccccc1 (stereo not drawn)	1	4	0	2
CC[n+]1cccc2ccc3cccnc3c21	0	29	0	9
COc1ccc(N2CCN(C(=O)c3cncc(Br)c3)CC2)cc1	0	-2	0	-10
COc1ccc(CN2CCN(Cc3cc(OC)c4c(c3)OCO4)CC2)c(OC)c1	0	17	-2	30
O=C(CCN1CCc2ccccc21)c1ccc2c(c1)OCCO2	0	45*	1	5
O=CN1CCN(Cc2ccc(Cl)cc2)CC1	0	12	1	50
CCCCCCN1C2=NCCCN2c2ccccc21	1	36*	-1	8
CCCCCCCCCCCCC[N+](C)(C)Cc1ccccc1	0	38*	1	24
Cc1c(N=Cc2ccc(Sc3nccn3C)c([N+](=O)[O-])c2)c(=O)n(-c2ccccc2)n1C	0	4	1	-17
CC(=O)N(C1=C(N(C)C)C(=O)c2ccccc2C1=O)c1cc(C)cc(C)c1	0	85*	-3	13
SMILES	FBW7 act	TEAD-YAP inh	GPR151 ag	MITF inh
COc1ccc2cc(C(=O)NC(C)=O)c(=Nc3ccc(C(F)(F)F)cc3)oc2c1	0	-2	0	4
CC(C)(C)c1nnc(N/N=C/c2ccccc2O)[nH]c1=O	0	82*	1	96*
O=C(NCC1CCC2(CCN(Cc3cc4ccccc4s3)CC2)O1)c1cccnc1 (stereo not drawn)	0	1	2	4
O=C(O)c1cccc(-c2cnn3c(NCc4cccs4)ccnc23)c1	0	94*	2	8
c1ccc2c(NC3CC3)nc(N3CCCC3)nc2c1	1	32*	0	3
COCCSc1nnc(C2CCN(CC3CC=CCC3)CC2)n1C (stereo not drawn)	0	10	0	0
Cc1ccc(Cn2c(CN(C)Cc3ccccc3)nc3c2c(=O)n(C)c(=O)n3C)cc1	0	-5	0	-18
CCCCNC(=O)c1cc(OC)cc(OC)c1	0	0	0	-9
NC(C(=O)Nc1ccc(-c2ncnc3[nH]ccc23)cc1)c1ccc(Cl)cc1 (stereo not drawn)	0	57*	0	17
Cc1nc(C(=O)N2CCCC(c3nc(-c4ccncc4)ncc3-c3ccccc3)C2)cs1 (stereo not drawn)	0	54*	-1	-17
CCOc1ccccc1N1CCN(Cc2cc(OC)c(OC)c(OC)c2)CC1	1	41*	-1	35
COc1ccc2c(c1)OCC(c1nc3cc(-c4cn[nH]c4)c(F)cc3[nH]1)C2 (stereo not drawn)	0	84*	0	-5
CCNC(=O)N1CCN(Cc2ccccc2)CC1C(=O)N1CCOCC1 (stereo not drawn)	0	-4	1	5
O=C(/C=C/Nc1ccc(Br)cc1F)c1ccco1	0	43*	-2	-7
O=C(c1ccccc1)n1c(=S)nc2ccccn21	0	40*	-2	14
